Experimental data: PubChem BioAssay AID1159580 (chemical genetic matrix, 2015)
Where “and” joins values, the source holds several entries; their conditions need not be identical. Identical values can stand only once. Screen size: about 5,500 compounds; about 2,000 (36%) were called active. Another 18% or so got no clear call; they are omitted. Cut-off read from the data, not from the text of the source: active = normalized growth mostly below about 0.91 (no sharp cut-off); inconclusive = no clear call, values can overlap the other calls; inactive = mostly above about 0.92. The list shows a part of the results.

Assay: chemical genetic growth profiling, strain panel (AID 1159580);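 note: tested at 20 µM; growth read once vehicle control cultures reached saturation at 30 °C; 1 = growth at the plate median or of vehicle wells; lower values mean less growth of the strain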
Conditions: S. cerevisiae deletion strains, growth OD
[1] = locus YAL013W, strain DEP1, stronger effect = lower value
[2] = locus YBR229C, strain ROT2, stronger effect = lower value
[3] = locus YDL101C, strain DUN1, stronger effect = lower value
[4] = locus YDR150W, strain NUM1, stronger effect = lower value
[5] = locus YEL061C, strain CIN8, stronger effect = lower value
[6] = locus YGR078C, strain PAC10, stronger effect = lower value
[7] = locus YHR030C, strain SLT2, stronger effect = lower value
[8] = locus YJL187C, strain SWE1, stronger effect = lower value
[9] = locus YJR043C, strain POL32, stronger effect = lower value
[10] = locus YJR075W, strain HOC1, stronger effect = lower value
[11] = locus YLR039C, strain RIC1, stronger effect = lower value
[12] = locus YLR262C, strain YPT6, stronger effect = lower value
[13] = locus YNL322C, strain KRE1, stronger effect = lower value
[14] = locus YOL006C, strain TOP1, stronger effect = lower value
[15] = locus YPL241C, strain CIN2, stronger effect = lower value

Measured: normalized growth

CC(=O)Nc1cc([As](=O)(O)O)ccc1O
inactive: [1] 0.996 | locus YAL021C, strain ccr4, stronger effect = lower value 1.01 | locus YAL026C, strain drs2, stronger effect = lower value 1.01 | locus YAL030W, strain snc1, stronger effect = lower value 1.01 | locus YBL061C, strain skt5, stronger effect = lower value 1 | locus YBR009C, strain hhf1, stronger effect = lower value 1.01 | locus YBR021W, strain FUR4, stronger effect = lower value 1.05 | locus YBR023C, strain chs3, stronger effect = lower value 1.01 | locus YBR171W, strain sec66, stronger effect = lower value 1.01 | [2] 1.01 | locus YBR231C, strain swc5, stronger effect = lower value 1.01 | locus YBR279W, strain paf1, stronger effect = lower value 0.999 | locus YCL011C, strain gbp2, stronger effect = lower value 1.02 | locus YCL016C, strain dcc1, stronger effect = lower value 0.994 | locus YCL029C, strain bik1, stronger effect = lower value 0.981 | locus YCL061C, strain MRC1, stronger effect = lower value 0.995 | locus YCL069W, strain vba3, stronger effect = lower value 1.01 | locus YCR088W, strain abp1, stronger effect = lower value 1.01 | locus YDL005C, strain med2, stronger effect = lower value 1 | locus YDL035C, strain GPR1, stronger effect = lower value 0.999 | locus YDL040C, strain nat1, stronger effect = lower value 1.01 | locus YDL074C, strain BRE1, stronger effect = lower value 0.936 | [3] 0.992 | locus YDL185W, strain tfp1, stronger effect = lower value 0.945 | locus YDL192W, strain arf1, stronger effect = lower value 0.994 | locus YDR001C, strain nth1, stronger effect = lower value 1.02 | locus YDR069C, strain doa4, stronger effect = lower value 1.01 | locus YDR101C, strain arx1, stronger effect = lower value 0.936 | locus YDR137W, strain rgp1, stronger effect = lower value 1.01 | [4] 0.997 | locus YDR159W, strain sac3, stronger effect = lower value 0.988 | locus YDR162C, strain NBP2, stronger effect = lower value 0.996 | locus YDR195W, strain ref2 0.995 | locus YDR297W, strain sur2, stronger effect = lower value 1.01 | locus YDR318W, strain mcm21, stronger effect = lower value 1 | locus YDR334W, strain swr1, stronger effect = lower value 1.02 | locus YDR335W, strain msn5, stronger effect = lower value 1.01 | locus YDR388W, stronger effect = lower value 0.997 | locus YDR392W, strain spt3, stronger effect = lower value 0.905 | locus YDR502C, strain sam2, stronger effect = lower value 1.02 | locus YEL003W, strain gim4, stronger effect = lower value 1.01 | locus YEL037C, strain rad23, stronger effect = lower value 1.01 | locus YEL061C, strain CIN8 (second series), stronger effect = lower value 1.02 | [5] 1 | locus YER015W, strain faa2, stronger effect = lower value 0.998 | locus YER016W, strain bim1, stronger effect = lower value 1.01 | locus YER110C, stronger effect = lower value 0.983 | locus YER111C, strain swi4, stronger effect = lower value 1 | locus YER155C, strain BEM2 (second series), stronger effect = lower value 0.982 | locus YER155C, strain BEM2, stronger effect = lower value 1.01 | locus YER167W, strain BCK2, stronger effect = lower value 0.996 | locus YFR010W, strain ubp6, stronger effect = lower value 1.03 | locus YGL078C, strain dbp3, stronger effect = lower value 0.985 | locus YGL086W, strain mad1, stronger effect = lower value 0.996 | locus YGL167C, strain pmr1, stronger effect = lower value 1.01 | locus YGL173C, strain kem1, stronger effect = lower value 1.01 | locus YGL227W, strain vid30, stronger effect = lower value 1.01 | locus YGL240W, strain doc1, stronger effect = lower value 0.978 | locus YGL248W, strain PDE1, stronger effect = lower value 1.01 | locus YGL253W, strain hxk2, stronger effect = lower value 1.02 | [6] 1 | locus YGR135W, strain pre9, stronger effect = lower value 1.01 | locus YGR252W, strain gcn5, stronger effect = lower value 1.11 | locus YHR013C, strain ard1, stronger effect = lower value 0.997 | locus YHR027C, strain rpn1, stronger effect = lower value 1.02 | [7] 0.981 and 1.03 | locus YHR079C, strain IRE1 (second series), stronger effect = lower value 0.983 | locus YHR079C, strain IRE1, stronger effect = lower value 1.01 | locus YHR094C, strain hxt1, stronger effect = lower value 0.996 | locus YHR129C, strain ARP1, stronger effect = lower value 0.985 | locus YHR142W, strain chs7, stronger effect = lower value 1.03 | locus YHR200W, strain rpn10, stronger effect = lower value 0.991 | locus YIL066C, strain RNR3, stronger effect = lower value 0.998 | locus YIL073C, strain SPO22, stronger effect = lower value 0.99 | locus YIL125W, strain kgd1, stronger effect = lower value 0.985 | locus YIR030C, strain dcg1, stronger effect = lower value 0.992 | locus YJL092W, strain hpr5, stronger effect = lower value 1 | locus YJL095W, strain BCK1 (second series), stronger effect = lower value 1.03 | locus YJL095W, strain BCK1, stronger effect = lower value 1.03 and 1.02 | locus YJL115W, strain asf1, stronger effect = lower value 1.01 | locus YJL129C, strain trk1, stronger effect = lower value 1.01 | locus YJL134W, strain LCB3, stronger effect = lower value 0.997 | locus YJL154C, strain vps35, stronger effect = lower value 1.01 | locus YJL164C, strain tpk1, stronger effect = lower value 1 | locus YJL166W, strain qcr8, stronger effect = lower value 0.999 | locus YJL168C, strain set2, stronger effect = lower value 0.932 | locus YJL187C, strain SWE1 (second series), stronger effect = lower value 0.995 | [8] 1.04 | [9] 0.997 | locus YJR066W, strain TOR1, stronger effect = lower value 0.961 | [10] 0.983 | locus YKL009W, strain mrt4, stronger effect = lower value 0.956 | locus YKL068W, stronger effect = lower value 0.986 | locus YKL085W, strain MDH1 (second series), stronger effect = lower value 0.982 | locus YKL085W, strain MDH1, stronger effect = lower value 0.982 | locus YKL160W, strain elf1, stronger effect = lower value 0.981 | locus YKR001C, strain vps1, stronger effect = lower value 0.999 | locus YKR026C, strain gcn3, stronger effect = lower value 1 | locus YKR091W, strain srl3, stronger effect = lower value 1.01 | locus YLL001W, strain dnm1, stronger effect = lower value 0.99 | locus YLL026W, stronger effect = lower value 1 | locus YLL041C, strain sdh2, stronger effect = lower value 1 | locus YLR027C, strain aat2, stronger effect = lower value 1 | [11] 1.01 | locus YLR058C, strain SHM2, stronger effect = lower value 0.994 | locus YLR102C, strain apc9, stronger effect = lower value 0.984 | locus YLR113W, strain HOG1, stronger effect = lower value 1.01 | locus YLR221C, strain rsa3, stronger effect = lower value 1.02 | locus YLR258W, strain gsy2, stronger effect = lower value 0.998 | locus YLR262C, strain YPT6 (second series), stronger effect = lower value 0.999 | [12] 1.01 | locus YLR268W, strain sec22, stronger effect = lower value 0.964 | locus YLR320W, strain mms22, stronger effect = lower value 0.995 | locus YLR330W, strain CHS5, stronger effect = lower value 1 | locus YLR342W, strain FKS1 (second series), stronger effect = lower value 1.01 | locus YLR342W, strain FKS1, stronger effect = lower value 1.01 | locus YLR357W, strain rsc2, stronger effect = lower value 1 | locus YLR370C, strain arc18, stronger effect = lower value 1.01 | locus YLR371W, strain rom2, stronger effect = lower value 0.984 | locus YLR384C, strain iki3, stronger effect = lower value 0.998 | locus YLR418C, strain cdc73, stronger effect = lower value 0.997 | locus YML016C, strain PPZ1, stronger effect = lower value 0.995 | locus YML032C, strain rad52, stronger effect = lower value 1.03 | locus YML120C, strain ndi1, stronger effect = lower value 1.01 | locus YML124C, strain tub3, stronger effect = lower value 0.981 | locus YMR058W, strain fet3, stronger effect = lower value 1.01 | locus YMR078C, strain ctf18, stronger effect = lower value 0.976 | locus YMR125W, strain sto1, stronger effect = lower value 1 | locus YMR129W, stronger effect = lower value 1.01 | locus YMR205C, strain PFK2, stronger effect = lower value 0.994 | locus YMR223W, strain ubp8, stronger effect = lower value 1.01 | locus YMR231W, strain pep5, stronger effect = lower value 0.996 | locus YMR307W, strain GAS1, stronger effect = lower value 1.17 | locus YNL067W, strain RPL9B, stronger effect = lower value 0.983 | locus YNL071W, strain lat1, stronger effect = lower value 1.01 | locus YNL183C, strain NPR1, stronger effect = lower value 0.973 | locus YNL209W, strain ssb2, stronger effect = lower value 1.01 | locus YNL233W, strain BNI4, stronger effect = lower value 1.01 | locus YNL248C, strain rpa49, stronger effect = lower value 0.987 | locus YNL250W, strain rad50, stronger effect = lower value 0.976 | locus YNL271C, strain bni1, stronger effect = lower value 0.983 | locus YNL298W, strain CLA4, stronger effect = lower value 1 | locus YNL307C, strain MCK1, stronger effect = lower value 0.981 | locus YNL322C, strain KRE1 (second series), stronger effect = lower value 0.992 | [13] 1 | locus YNR049C, strain mso1, stronger effect = lower value 1.01 | locus YNR052C, strain pop2, stronger effect = lower value 1 | [14] 0.999 | locus YOL012C, strain htz1 0.886 | locus YOL147C, strain pex11, stronger effect = lower value 0.995 | locus YOR001W, strain rrp6, stronger effect = lower value 0.989 | locus YOR061W, strain CKA2, stronger effect = lower value 0.993 | locus YOR069W, strain VPS5, stronger effect = lower value 0.998 | locus YOR070C, strain gyp1, stronger effect = lower value 1 | locus YOR080W, strain dia2, stronger effect = lower value 1 | locus YOR083W, strain WHI5, stronger effect = lower value 0.978 | locus YOR106W, strain vam3, stronger effect = lower value 0.99 | locus YOR136W, strain idh2, stronger effect = lower value 0.974 | locus YOR144C, strain elg1, stronger effect = lower value 0.992 | locus YOR184W, strain ser1, stronger effect = lower value 0.988 | locus YOR231W, strain MKK1, stronger effect = lower value 1 | locus YOR265W, strain rbl2, stronger effect = lower value 0.998 | locus YOR270C, strain vph1, stronger effect = lower value 1.05 | locus YOR290C, strain snf2, stronger effect = lower value 0.993 | locus YOR316C, strain cot1, stronger effect = lower value 0.985 | locus YPL051W, strain arl3, stronger effect = lower value 1 | locus YPL078C, strain atp4, stronger effect = lower value 0.982 | locus YPL106C, strain sse1, stronger effect = lower value 0.985 | locus YPL240C, strain hsp82, stronger effect = lower value 0.998 | [15] 1 | locus YPL256C, strain CLN2, stronger effect = lower value 1.03 | locus YPR119W, strain clb2, stronger effect = lower value 0.983 | locus YPR141C, strain kar3, stronger effect = lower value 0.988 | locus YPR163C, strain tif3, stronger effect = lower value 0.997 | locus YPR167C, strain met16, stronger effect = lower value 0.994 | strain wtn01, stronger effect = lower value 0.964

O=[N+]([O-])c1ccc(SC2=NCCN2)c(Cl)c1
inactive: [1] 0.994 | [2] 1 | [3] 0.987 | [4] 0.985 | [5] 0.978 | [6] 0.987 | [7] 1.03 | locus YHR087W, strain rtc3, stronger effect = lower value 1.01 | [8] 0.98 | [9] 0.964 | [10] 0.952 | locus YKL190W, strain CNB1, stronger effect = lower value 0.994 | [11] 1 | locus YLR058C, strain SHM2 (second series), stronger effect = lower value 0.992 | locus YLR085C, strain ARP6, stronger effect = lower value 0.965 | [12] 1 | locus YML094W, strain GIM5, stronger effect = lower value 0.972 | locus YMR219W, strain ESC1, stronger effect = lower value 0.977 | locus YMR263W, strain SAP30, stronger effect = lower value 1.01 | locus YNL153C, strain GIM3, stronger effect = lower value 1.02 | locus YNL298W, strain CLA4 (second series), stronger effect = lower value 1.03 | [13] 0.984 | locus YNR030W, strain Alg12, stronger effect = lower value 0.995 | [14] 1 | locus YPL055C, strain LGE1, stronger effect = lower value 1.03 | [15] 0.985 | locus YPR135W, strain CTF4, stronger effect = lower value 1.09
